Laboratory results as given in paper PMC7862700, “An all-to-all approach to the identification of sequence-specific readers for epigenetic DNA modifications on cytosine”.

How the values were obtained:
Experiment in all cases: DAPPL (digital affinity profiling via proximity ligation, sequencing); 10 mM Tris-HCl pH 7.5, 50 mM NaCl, 1 mM DTT, 4% glycerol, room temperature, 30 min; GST-TFs on glutathione beads, 16-mer random dsDNA library, 0.1% formaldehyde crosslink after washing; high values mean tight binding
ELK1 = target: T1, ELK1 (Homo sapiens, UniProt P19419 1-428); settings: protein: recombinant; tags: N-terminal GST; dsDNA, one strand shown
T1 sequence: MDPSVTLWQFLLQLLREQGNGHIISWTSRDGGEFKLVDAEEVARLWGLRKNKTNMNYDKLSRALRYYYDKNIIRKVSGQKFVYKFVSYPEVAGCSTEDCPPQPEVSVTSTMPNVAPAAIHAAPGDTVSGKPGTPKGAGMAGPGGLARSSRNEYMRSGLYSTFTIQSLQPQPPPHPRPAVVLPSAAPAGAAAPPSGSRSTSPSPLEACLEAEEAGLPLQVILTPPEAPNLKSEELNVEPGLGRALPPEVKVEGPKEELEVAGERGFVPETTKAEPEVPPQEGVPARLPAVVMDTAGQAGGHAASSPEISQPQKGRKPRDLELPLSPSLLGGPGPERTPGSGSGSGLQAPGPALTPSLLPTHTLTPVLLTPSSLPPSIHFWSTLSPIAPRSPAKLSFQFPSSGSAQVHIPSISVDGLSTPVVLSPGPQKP
How it was run: (§1)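 Binding signal is each hexamer's read frequency for a factor divided by its frequency in the tag-only sample. The factors were GST-fused human transcription factors from yeast, captured on glutathione beads, DNA-barcoded and pooled with that sample. Pools were incubated with 200 nmole of a random double-stranded 16-mer DNA library in Tris/NaCl/DTT/glycerol buffer at room temperature for 30 min, then washed, crosslinked with 0.1% formaldehyde, proximity-ligated with BsaI/T4 ligase (1 h, 37 °C), PCR-amplified and sequenced on an Illumina NextSeq500.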

GABPA = target: T2, GABPA (Homo sapiens, UniProt Q06546 1-454); settings: protein: recombinant; tags: N-terminal GST; dsDNA, one strand shown
T2 sequence: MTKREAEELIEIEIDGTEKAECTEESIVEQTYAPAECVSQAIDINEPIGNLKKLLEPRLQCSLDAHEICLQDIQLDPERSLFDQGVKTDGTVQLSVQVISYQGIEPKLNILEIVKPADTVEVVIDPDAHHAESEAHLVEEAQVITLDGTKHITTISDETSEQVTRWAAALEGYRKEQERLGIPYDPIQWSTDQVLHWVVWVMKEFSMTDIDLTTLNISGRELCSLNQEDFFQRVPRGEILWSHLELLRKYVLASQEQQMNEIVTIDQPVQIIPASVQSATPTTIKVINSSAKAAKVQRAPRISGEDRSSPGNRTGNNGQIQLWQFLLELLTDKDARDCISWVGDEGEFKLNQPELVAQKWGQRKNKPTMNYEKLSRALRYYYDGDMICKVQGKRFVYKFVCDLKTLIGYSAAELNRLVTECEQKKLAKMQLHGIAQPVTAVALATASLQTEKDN
How it was run: as §1

ERG = target: T3, ERG (Homo sapiens, UniProt P11308 1-479); settings: protein: recombinant; tags: N-terminal GST; dsDNA, one strand shown
T3 sequence: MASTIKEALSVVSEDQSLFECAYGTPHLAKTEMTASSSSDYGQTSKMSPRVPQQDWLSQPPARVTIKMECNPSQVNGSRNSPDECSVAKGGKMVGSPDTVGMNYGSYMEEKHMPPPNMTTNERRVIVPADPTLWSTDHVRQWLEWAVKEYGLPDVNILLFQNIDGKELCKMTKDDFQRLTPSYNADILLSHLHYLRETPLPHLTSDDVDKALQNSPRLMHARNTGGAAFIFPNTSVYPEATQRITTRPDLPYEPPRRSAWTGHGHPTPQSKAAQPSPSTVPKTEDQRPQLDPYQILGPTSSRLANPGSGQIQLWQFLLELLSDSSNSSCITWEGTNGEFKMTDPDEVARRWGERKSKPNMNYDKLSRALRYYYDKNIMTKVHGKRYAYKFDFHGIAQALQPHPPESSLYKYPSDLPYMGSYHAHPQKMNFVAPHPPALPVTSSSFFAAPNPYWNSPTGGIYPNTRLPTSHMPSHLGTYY
How it was run: as §1

ELF1 = ELF1 (Homo sapiens, UniProt P32519 1-619); settings: protein: recombinant; tags: N-terminal GST; dsDNA, one strand shown
Chain of ELF1 (P32519 whole entry): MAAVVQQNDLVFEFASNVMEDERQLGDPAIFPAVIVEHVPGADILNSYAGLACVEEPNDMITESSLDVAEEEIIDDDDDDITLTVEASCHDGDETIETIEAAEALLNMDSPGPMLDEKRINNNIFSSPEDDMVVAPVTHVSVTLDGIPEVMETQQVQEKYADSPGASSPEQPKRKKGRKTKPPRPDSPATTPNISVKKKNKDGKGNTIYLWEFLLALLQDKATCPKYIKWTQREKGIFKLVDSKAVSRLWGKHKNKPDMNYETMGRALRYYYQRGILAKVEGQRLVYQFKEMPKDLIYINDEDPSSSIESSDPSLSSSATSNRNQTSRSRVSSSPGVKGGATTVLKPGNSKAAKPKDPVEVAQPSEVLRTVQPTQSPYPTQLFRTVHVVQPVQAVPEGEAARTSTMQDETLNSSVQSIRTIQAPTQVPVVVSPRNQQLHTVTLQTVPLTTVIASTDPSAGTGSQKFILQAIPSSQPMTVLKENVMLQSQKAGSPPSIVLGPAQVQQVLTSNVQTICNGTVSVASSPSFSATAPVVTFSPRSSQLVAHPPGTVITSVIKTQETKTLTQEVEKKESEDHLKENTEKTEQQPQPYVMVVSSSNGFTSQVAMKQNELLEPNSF
How it was run: as §1

EHF = target: T4, EHF (Homo sapiens, UniProt Q9NZC4 1-300); settings: protein: recombinant; tags: N-terminal GST; dsDNA, one strand shown
T4 sequence: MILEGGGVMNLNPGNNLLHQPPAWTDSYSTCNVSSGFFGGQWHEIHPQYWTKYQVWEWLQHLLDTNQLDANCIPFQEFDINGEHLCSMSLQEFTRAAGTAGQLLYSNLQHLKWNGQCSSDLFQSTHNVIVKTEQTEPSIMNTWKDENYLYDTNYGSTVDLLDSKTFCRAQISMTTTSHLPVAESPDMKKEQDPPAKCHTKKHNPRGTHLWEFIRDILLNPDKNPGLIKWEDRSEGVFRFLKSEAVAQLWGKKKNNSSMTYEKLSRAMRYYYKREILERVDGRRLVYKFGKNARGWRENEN
How it was run: as §1

HSF1 = HSF1 (Homo sapiens, UniProt Q00613 1-529); settings: protein: recombinant; tags: N-terminal GST; chain copies: 3; dsDNA, one strand shown
Chain of HSF1 (Q00613 whole entry): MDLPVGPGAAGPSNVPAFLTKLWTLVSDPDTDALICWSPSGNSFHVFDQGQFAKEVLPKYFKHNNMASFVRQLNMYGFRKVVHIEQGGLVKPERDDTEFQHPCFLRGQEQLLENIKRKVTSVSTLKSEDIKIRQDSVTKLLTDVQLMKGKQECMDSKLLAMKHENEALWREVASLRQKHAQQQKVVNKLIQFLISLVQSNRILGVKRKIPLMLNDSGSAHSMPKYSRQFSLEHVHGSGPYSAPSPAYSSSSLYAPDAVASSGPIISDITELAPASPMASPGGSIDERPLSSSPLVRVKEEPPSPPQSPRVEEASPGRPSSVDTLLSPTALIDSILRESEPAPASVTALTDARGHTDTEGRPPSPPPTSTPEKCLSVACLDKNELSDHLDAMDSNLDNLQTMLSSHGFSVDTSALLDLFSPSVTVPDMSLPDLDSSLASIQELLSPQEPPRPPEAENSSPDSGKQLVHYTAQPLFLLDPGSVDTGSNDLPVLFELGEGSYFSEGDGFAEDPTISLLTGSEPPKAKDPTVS
How it was run: as §1

SPIC = target: T5, SPIC (Homo sapiens, UniProt Q8N5J4 1-248); settings: protein: recombinant; tags: N-terminal GST; dsDNA, one strand shown
T5 sequence: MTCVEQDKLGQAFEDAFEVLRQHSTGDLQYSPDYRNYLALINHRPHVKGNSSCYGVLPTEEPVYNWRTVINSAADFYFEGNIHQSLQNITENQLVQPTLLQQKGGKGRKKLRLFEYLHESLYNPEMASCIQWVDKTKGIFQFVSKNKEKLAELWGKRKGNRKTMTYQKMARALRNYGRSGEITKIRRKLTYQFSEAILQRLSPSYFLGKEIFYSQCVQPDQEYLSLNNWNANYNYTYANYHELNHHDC
How it was run: as §1

CRX = CRX (Homo sapiens, UniProt O43186 1-299); settings: protein: recombinant; tags: N-terminal GST; dsDNA, one strand shown
Chain of CRX (O43186 whole entry): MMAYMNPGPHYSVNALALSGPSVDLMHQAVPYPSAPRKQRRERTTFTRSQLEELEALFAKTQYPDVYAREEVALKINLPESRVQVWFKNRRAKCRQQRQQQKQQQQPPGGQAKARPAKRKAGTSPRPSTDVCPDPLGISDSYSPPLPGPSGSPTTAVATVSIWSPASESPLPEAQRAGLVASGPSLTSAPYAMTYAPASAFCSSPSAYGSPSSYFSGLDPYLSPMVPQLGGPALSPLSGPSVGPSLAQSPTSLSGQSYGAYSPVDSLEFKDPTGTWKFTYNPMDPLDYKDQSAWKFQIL
How it was run: as §1

ERF = target: T6, ERF (Homo sapiens, UniProt P50548 1-548); settings: protein: recombinant; tags: N-terminal GST; dsDNA, one strand shown
T6 sequence: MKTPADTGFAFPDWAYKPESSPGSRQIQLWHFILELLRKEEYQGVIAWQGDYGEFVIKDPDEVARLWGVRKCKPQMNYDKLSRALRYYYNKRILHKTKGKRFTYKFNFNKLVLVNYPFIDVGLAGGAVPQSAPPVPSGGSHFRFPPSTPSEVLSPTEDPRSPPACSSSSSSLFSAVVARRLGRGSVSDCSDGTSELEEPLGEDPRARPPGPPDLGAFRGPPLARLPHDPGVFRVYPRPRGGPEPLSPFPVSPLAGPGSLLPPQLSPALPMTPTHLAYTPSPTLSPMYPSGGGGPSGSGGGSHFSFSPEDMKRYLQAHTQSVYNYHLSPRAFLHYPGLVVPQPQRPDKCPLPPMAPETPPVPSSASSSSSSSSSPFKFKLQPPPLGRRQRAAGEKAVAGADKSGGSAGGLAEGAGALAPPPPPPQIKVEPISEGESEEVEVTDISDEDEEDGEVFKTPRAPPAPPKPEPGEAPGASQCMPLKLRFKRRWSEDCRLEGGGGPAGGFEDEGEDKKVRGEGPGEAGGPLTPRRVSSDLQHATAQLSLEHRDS
How it was run: as §1

SPIB = SPIB (Homo sapiens, UniProt Q01892 1-262); settings: protein: recombinant; tags: N-terminal GST; dsDNA, one strand shown
Chain of SPIB (Q01892 whole entry): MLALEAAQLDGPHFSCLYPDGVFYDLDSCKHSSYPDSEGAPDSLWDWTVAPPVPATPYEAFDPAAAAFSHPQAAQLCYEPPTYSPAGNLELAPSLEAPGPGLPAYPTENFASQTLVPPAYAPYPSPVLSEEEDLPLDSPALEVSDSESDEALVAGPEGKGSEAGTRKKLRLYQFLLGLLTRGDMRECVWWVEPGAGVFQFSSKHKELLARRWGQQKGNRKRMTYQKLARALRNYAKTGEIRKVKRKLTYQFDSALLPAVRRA
How it was run: as §1

ELK3 = target: T7, ELK3 (Homo sapiens, UniProt P41970 1-407); settings: protein: recombinant; tags: N-terminal GST; dsDNA, one strand shown
T7 sequence: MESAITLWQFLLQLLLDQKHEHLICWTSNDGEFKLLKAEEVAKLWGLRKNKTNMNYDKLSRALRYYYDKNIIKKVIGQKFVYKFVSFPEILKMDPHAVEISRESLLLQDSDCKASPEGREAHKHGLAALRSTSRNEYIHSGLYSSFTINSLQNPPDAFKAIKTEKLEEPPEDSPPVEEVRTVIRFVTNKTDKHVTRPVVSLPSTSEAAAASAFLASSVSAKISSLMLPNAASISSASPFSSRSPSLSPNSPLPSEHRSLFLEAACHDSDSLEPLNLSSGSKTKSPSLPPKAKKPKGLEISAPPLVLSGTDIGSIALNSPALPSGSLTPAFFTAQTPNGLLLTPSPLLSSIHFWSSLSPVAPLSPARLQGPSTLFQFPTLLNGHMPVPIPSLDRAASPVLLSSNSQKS
How it was run: as §1

ELF4 = ELF4 (Homo sapiens, UniProt Q99607 1-663); settings: protein: recombinant; tags: N-terminal GST; dsDNA, one strand shown
Chain of ELF4 (Q99607 whole entry): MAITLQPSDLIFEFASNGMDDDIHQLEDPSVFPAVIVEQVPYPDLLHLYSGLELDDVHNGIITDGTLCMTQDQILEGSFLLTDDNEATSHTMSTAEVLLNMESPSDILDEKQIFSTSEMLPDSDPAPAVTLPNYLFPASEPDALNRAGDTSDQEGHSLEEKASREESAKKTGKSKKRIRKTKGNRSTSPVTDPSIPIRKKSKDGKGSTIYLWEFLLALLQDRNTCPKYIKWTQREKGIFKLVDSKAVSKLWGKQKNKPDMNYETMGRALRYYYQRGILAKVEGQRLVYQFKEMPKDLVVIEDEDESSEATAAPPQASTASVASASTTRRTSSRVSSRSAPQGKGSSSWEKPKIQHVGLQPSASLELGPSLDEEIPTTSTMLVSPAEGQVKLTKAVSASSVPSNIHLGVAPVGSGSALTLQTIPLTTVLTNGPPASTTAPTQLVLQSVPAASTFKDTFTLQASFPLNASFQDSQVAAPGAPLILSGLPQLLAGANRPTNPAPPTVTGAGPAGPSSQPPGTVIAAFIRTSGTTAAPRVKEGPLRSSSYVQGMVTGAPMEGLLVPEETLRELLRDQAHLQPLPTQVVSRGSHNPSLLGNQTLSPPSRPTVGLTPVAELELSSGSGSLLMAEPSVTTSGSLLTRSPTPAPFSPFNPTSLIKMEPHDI
How it was run: as §1

ETV2 = target: T8, ETV2 (Homo sapiens, UniProt O00321 1-342); settings: protein: recombinant; tags: N-terminal GST; dsDNA, one strand shown
T8 sequence: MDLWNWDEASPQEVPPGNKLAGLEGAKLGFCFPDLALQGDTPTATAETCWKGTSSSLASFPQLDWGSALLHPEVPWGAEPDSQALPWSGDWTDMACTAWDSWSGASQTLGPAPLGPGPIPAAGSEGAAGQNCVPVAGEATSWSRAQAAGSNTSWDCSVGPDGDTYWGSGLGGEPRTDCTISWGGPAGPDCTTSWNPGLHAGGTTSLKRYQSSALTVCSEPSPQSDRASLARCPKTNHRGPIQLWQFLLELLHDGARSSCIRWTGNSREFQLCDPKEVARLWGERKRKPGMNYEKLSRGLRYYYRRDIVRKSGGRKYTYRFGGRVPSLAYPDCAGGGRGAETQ
How it was run: as §1

ETV1 = ETV1 (Homo sapiens, UniProt P50549 1-477); settings: protein: recombinant; tags: N-terminal GST; dsDNA, one strand shown
Chain of ETV1 (P50549 whole entry): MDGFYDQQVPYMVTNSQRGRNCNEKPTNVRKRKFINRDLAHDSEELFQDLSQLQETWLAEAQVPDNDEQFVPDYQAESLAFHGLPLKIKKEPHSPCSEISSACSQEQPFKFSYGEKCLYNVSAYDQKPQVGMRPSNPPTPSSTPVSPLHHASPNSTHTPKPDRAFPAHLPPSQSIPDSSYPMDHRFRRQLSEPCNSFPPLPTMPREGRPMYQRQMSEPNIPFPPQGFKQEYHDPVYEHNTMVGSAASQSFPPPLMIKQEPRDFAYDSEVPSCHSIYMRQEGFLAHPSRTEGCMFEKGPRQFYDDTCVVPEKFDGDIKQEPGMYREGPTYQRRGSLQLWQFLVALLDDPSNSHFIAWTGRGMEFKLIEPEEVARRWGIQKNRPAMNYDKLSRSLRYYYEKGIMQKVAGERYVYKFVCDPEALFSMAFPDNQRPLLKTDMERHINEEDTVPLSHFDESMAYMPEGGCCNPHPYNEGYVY
How it was run: as §1

ELK4 = target: T9, ELK4 (Homo sapiens, UniProt P28324-2 1-405); settings: protein: recombinant; tags: N-terminal GST; dsDNA, one strand shown
T9 sequence: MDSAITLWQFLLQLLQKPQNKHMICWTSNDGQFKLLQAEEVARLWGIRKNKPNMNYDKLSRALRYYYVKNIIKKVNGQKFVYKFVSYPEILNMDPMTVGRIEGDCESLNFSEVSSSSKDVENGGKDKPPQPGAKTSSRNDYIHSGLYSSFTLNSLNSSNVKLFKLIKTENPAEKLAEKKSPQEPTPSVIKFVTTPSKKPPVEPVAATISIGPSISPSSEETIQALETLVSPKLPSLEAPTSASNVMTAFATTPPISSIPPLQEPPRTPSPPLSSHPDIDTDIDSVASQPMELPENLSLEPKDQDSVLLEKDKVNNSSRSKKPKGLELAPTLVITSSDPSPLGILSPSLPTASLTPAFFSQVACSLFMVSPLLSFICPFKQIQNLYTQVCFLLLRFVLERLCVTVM
How it was run: as §1

## ACTAGA
ELK1
  binding signal: 1.02 fold enrichment (6-mer frequency, TF over GST control)
GABPA
  binding signal: 1.01 fold enrichment (6-mer frequency, TF over GST control)
ERG
  binding signal: 1 fold enrichment (6-mer frequency, TF over GST control)
ELF1
  binding signal: 1.02 fold enrichment (6-mer frequency, TF over GST control)
EHF
  binding signal: 1.01 fold enrichment (6-mer frequency, TF over GST control)
HSF1
  binding signal: 2.1 fold enrichment (6-mer frequency, TF over GST control)
SPIC
  binding signal: 1.03 fold enrichment (6-mer frequency, TF over GST control)
CRX
  binding signal: 1.16 fold enrichment (6-mer frequency, TF over GST control)
ERF
  binding signal: 1.05 fold enrichment (6-mer frequency, TF over GST control)

## ACGAGA
HSF1
  binding signal: 1.14 fold enrichment (6-mer frequency, TF over GST control)

## TTAGCC
GABPA
  binding signal: 1.01 fold enrichment (6-mer frequency, TF over GST control)
ELF1
  binding signal: 1.06 fold enrichment (6-mer frequency, TF over GST control)
EHF
  binding signal: 1.03 fold enrichment (6-mer frequency, TF over GST control)
SPIB
  binding signal: 1 fold enrichment (6-mer frequency, TF over GST control)
ELK3
  binding signal: 1.02 fold enrichment (6-mer frequency, TF over GST control)
HSF1
  binding signal: 1.45 fold enrichment (6-mer frequency, TF over GST control)
SPIC
  binding signal: 1.04 fold enrichment (6-mer frequency, TF over GST control)
ELF4
  binding signal: 1.01 fold enrichment (6-mer frequency, TF over GST control)
ETV2
  binding signal: 1.06 fold enrichment (6-mer frequency, TF over GST control)
CRX
  binding signal: 2.22 fold enrichment (6-mer frequency, TF over GST control)
ETV1
  binding signal: 1.02 fold enrichment (6-mer frequency, TF over GST control)
ERF
  binding signal: 1.07 fold enrichment (6-mer frequency, TF over GST control)

## GGAATG
HSF1
  binding signal: 1.25 fold enrichment (6-mer frequency, TF over GST control)

## CTAGAG
HSF1
  binding signal: 1.58 fold enrichment (6-mer frequency, TF over GST control)

## GATGGA
HSF1
  binding signal: 1.1 fold enrichment (6-mer frequency, TF over GST control)
SPIC
  binding signal: 1.22 fold enrichment (6-mer frequency, TF over GST control)
ELK4
  binding signal: 1.04 fold enrichment (6-mer frequency, TF over GST control)
ETV2
  binding signal: 1.02 fold enrichment (6-mer frequency, TF over GST control)
